According to PubChem BioAssay AID2535 (National Center for Advancing Translational Sciences (NCATS), 2010):
Calls of active or inactive are those of the source. Calls follow the shape of the dose curve; as a rule, active = well fitted curve in the direction sought with a large enough effect; inconclusive = small, poorly fitted or top-dose-only effect, or effect the other way, or another doubt; inactive = no such curve, though single readings can be large or run the other way.

These molecules were tested against Pyruvate kinase PKLR (Homo sapiens) (UniProt P30613) (assay: Secondary Concentration-Response Assay for Activators of Human Liver Pyruvate Kinase: for Probe SAR). Details: purified hPK-L, ATP production, Kinase-Glo luminescence; series mostly up to 58.3 µM; activity change, positive = activation: at the top concentration.
Chain of Pyruvate kinase PKLR (Homo sapiens) (P30613 whole entry, looked up): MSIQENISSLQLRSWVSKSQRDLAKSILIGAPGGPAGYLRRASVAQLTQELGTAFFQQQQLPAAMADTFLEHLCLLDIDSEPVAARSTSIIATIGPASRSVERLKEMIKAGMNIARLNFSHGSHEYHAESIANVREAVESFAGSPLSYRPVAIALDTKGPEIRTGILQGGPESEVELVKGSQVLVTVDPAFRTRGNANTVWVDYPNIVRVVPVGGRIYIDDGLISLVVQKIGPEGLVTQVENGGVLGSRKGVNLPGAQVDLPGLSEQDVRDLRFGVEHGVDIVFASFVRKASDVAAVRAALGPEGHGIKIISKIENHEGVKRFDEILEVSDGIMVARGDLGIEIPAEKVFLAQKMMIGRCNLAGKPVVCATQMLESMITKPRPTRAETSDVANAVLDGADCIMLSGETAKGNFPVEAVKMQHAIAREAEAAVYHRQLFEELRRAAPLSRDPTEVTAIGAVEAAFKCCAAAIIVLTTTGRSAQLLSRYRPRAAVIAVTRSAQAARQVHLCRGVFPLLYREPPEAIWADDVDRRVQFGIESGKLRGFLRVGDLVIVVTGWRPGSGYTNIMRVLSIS
Excerpt: NIH Chemical Genomics Center [NCGC]
Matthew G. Vander Heiden, M.D., Ph.D. [Harvard Medical School, 77 Avenue Louis Pasteur, Boston, MA 02115]
Human pyruvate kinase liver (hPK-L) enzyme was supplied as a highly purified (>95% pure) preparation from Harvard Medical School and assayed for its ability to generate ATP from ADP using phosphoenolpyruvate (PEP) as a substrate. ATP generation was detected in a coupled reaction by luciferase-mediated luminescence, an ATP-dependent process. Pyruvate kinase substrates, PEP and ADP, were present in the assay at Km and approximately 10-fold below Km respectively. The enzyme was assayed at an intermediate level of activity to screen for both inhibitors and activators.
NCGC Assay Protocol Summary for L-isoform:
Three uL of substrate mix (at r.t.) in assay buffer (50 mM Imidazole pH7.2, 50 mM KCl, 7 mM MgCl2, 0.01% Tween 20, 0.05% BSA) was dispensed into white solid bottom 1,536 well microtiter plates so that the final concentrations of substrates in the assay were 0.1 mM ADP and 0.5 mM PEP. 23 nL of compound were delivered by a pin tool and 1 uL of enzyme mix (final concentration of 0.1 nM) in assay buffer (4 degree Celsius) was added. Plates were incubated at room temperature for 1 hour. Two uL of detection mix (Kinase-Glo, Promega; at 4 degree Celsius protected from light) was added and luminescence read by a ViewLux (Perkin Elmer) at 1 second exposure/plate. Data were normalized to the uninhibited (row 31). Additionally, a no enzyme and 5-fold enzyme control was dispensed in row 32, split equally between the two conditions.
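Also: 0% = uninhibited enzyme wells on each plate.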

Activity change, positive = activation, inactive:
Cc1ccccc1OC1=NS(=O)(=O)c2ccccc21 0.916%, COc1cccc(NS(=O)(=O)c2ccc3c(c2)CCC(=O)N3)c1 8.7%, O=C1c2ccccc2C(=O)N1c1ccc2ncccc2c1 5.86%, Cc1ccc2nc(-c3ccc(C)o3)c(Nc3ccc(F)cc3)n2c1 -1.65%, O=C1CCc2cc(S(=O)(=O)Nc3ccc(F)c(Cl)c3)ccc2N1 4.41%, Cc1ccc(NS(=O)(=O)c2ccc3c(c2)CCCC(=O)N3)cc1C 11.3%, Cc1ccc(NC(=O)c2ccc3c(c2)CCC(=O)N3)cc1C 3.59%, COc1cccc(OC2=NS(=O)(=O)c3ccccc32)c1 -5.35%, O=C1CCc2cc(S(=O)(=O)Nc3ccc(-c4ccccc4)cc3)ccc2N1 5.78%, Cc1cc(N2C(=O)c3ccccc3C2=O)no1 -9.96%, O=C1CCc2cc(S(=O)(=O)Nc3cccc(B(O)O)c3)ccc2N1 6.48%, O=S1(=O)N=C(Oc2ccccc2)c2ccccc21 -3.69% [at 82.8 µM], Cc1ccc(N2C(=O)c3ccccc3C2=O)c(C)c1 0.619%, Cc1ccc(NS(=O)(=O)c2ccc(F)cc2)cc1C -2.34%, Cc1ccc2nc(-c3cccs3)c(Nc3ccccc3)n2c1 -8.18%, O=C1CCc2cc(S(=O)(=O)Nc3ccc(Cl)c(Cl)c3)c(F)cc2N1 17%, CN(C)c1cccc(S(=O)(=O)N2CCN(S(=O)(=O)c3ccc4c(c3)OCCO4)CC2)c1 13.5%, O=C1CCc2cc([S+](=O)([O-])NC3CCOCC3)ccc2N1 -3.54%, COc1ccc(OC2=NS(=O)(=O)c3ccccc32)cc1 -3.39%, O=C1c2ccccc2C(=O)N1c1cccc2cnccc12 -1.65%, N#Cc1cccc(NS(=O)(=O)c2ccc3c(c2)CCC(=O)N3)c1 14.9%, COc1ccc(Nc2c(-c3ccc(C)o3)nc3ccccn23)cc1 2.05%, COc1cc(N2C(=O)c3ccccc3C2=O)c2ncccc2c1 4.29%, O=C1c2ccccc2C(=O)N1c1cccc2cccnc12 3.16%, O=S1(=O)N=C(Oc2ccc(Cl)cc2)c2ccccc21 -6.67%, Cc1cccc(OC2=NS(=O)(=O)c3ccccc32)c1 2.27%, COc1cc(F)c(S(=O)(=O)N2CCCN(S(=O)(=O)c3cccc(N)c3)CC2)c(F)c1 22.6%, Cc1ccn2c(NC3CCCCC3)c(-c3ccc(C)o3)nc2c1 -25.8%, Cc1ccc(NS(=O)(=O)c2cc3c(cc2-c2ccsc2)NC(=O)CO3)cc1C 13.4%, N#Cc1ccc(NS(=O)(=O)c2ccc3c(c2)CCC(=O)N3)cc1 3.86%, CCNc1cccc(S(=O)(=O)N2CCCN(S(=O)(=O)c3ccc4c(c3)OCCO4)CC2)c1 25.5%, O=C1CCc2cc(S(=O)(=O)Nc3cccc(Br)c3)ccc2N1 6.23%, CCNc1cccc(S(=O)(=O)N2CCN(S(=O)(=O)c3ccc4c(c3)OCCO4)CC2)c1 21.8%, Nc1cccc(S(=O)(=O)N2CCCN(S(=O)(=O)c3ccc4c(c3)OCCO4)CC2)c1 11.9%, Cc1ccc2nc(-c3ccc(C)o3)c(NC3CCCC3)n2c1 7.09%, Cc1ccc(NS(=O)(=O)c2ccc(-c3ccccc3)cc2)cc1C 10.8%, O=C1CCc2cc(S(=O)(=O)Nc3cccnc3)ccc2N1 0.695%, Cc1ccc(NS(=O)(=O)c2ccc3c(c2)N(C)CCO3)cc1C 8.48%, CN(C)c1cccc(S(=O)(=O)N2CCCN(S(=O)(=O)c3ccc4c(c3)OCCO4)CC2)c1 20%

outcome, inactive:
O=S(=O)(c1ccc2c(c1)OCCO2)N1CCN(S(=O)(=O)c2c(F)cccc2F)CC1
